This is one part of a sample in which hits are shown more often than they occur.
Pf Dd2 growth = inhibitors of Plasmodium falciparum Dd2 growth; P. falciparum Dd2 growth, SYBR Green, 72 h; Potency, µM (top dose mostly 28.9 µM), usual class: inhibitors; 120,000 compounds, 4.3% hits; active = well fitted inhibition curve with a large enough effect; note: nearly all actives have a fitted effect of over 65% in size
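Readout: SYBR Green fluorescence, 485 nm excitation, 535 nm emission, after ~16 h lysis at 37C. Before that, Dd2-infected red cells (2.5% hematocrit) grew 72 h with compound, 29 uM top final concentration.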
A number is an active result; 0 = inactive.

SMILES	Pf Dd2 growth
Cc1n[nH]c(C)c1S(=O)(=O)N(CC(=O)NC(C)c1ccccc1)c1ccc(C(C)C)cc1 (stereo not given)	0
O=C(NC1CCN(c2cc(-c3ccc(Cl)cc3)[nH]n2)C1)c1ccc(Br)o1 (stereo not given)	13µM
COc1ccc2c(CNCCc3ccco3)c(C(=O)O)n(Cc3ccccc3)c2c1	0
C[S+](=O)([O-])CCn1ncc2cc(OCC3CCN(Cc4cccs4)CC3)ccc21	0
COc1ccc(-c2cc(C[C@H]3CNCC[C@H]3CC(=O)N3CCN(c4ccccc4OC)CC3)no2)cc1	0
O=C(Nc1ccccc1)c1ccc(Cn2ccn3nc4c(c3c2=O)CCCC4)cc1	0
CCOC(=O)c1ccc(Nc2nc3ccccc3n3c(C)nnc23)cc1	0
C=CCNC(=O)Cc1c2c(n(Cc3ccccc3F)c1C)CCCC2=O	0
CC(C)NC(=O)N1C[C@@H](Oc2cccnc2)C[C@H]1C(=O)N1CCOCC1	0
CC(C)S(=O)(=O)N1CCC(N(Cc2cccnc2)C2CCOCC2)CC1	0
COCCn1ncc(N2CCC(NC(=O)C(C)C)CC2)cc1=O	0
Cc1ccc(Oc2c(C(F)(F)F)oc3cc(OCC(=O)NC4CCCCC4)ccc3c2=O)cc1	0
COc1cccc(NC(=O)CCC2CCN(Cc3noc(C4CC4)n3)CC2)c1	0
CN(CC(=O)O)C(=O)[C@H]1C[C@@](C)(C(=O)O)N(C)[C@H]1c1ccc(Cl)cc1	0
CCOc1ccccc1CNCc1cccn1-c1nnc(N2CCN(c3ccccc3)CC2)s1	7.1µM
Clc1ccc(-c2cnc([C@@H]3COCCN3CC3CC3)[nH]2)s1	0
COCC1(CNC(=O)c2cccc(OC)c2)C[C@@H](O)[C@@H](O)C1 (stereo not given in full)	0
COCC1CN(Cc2c[nH]c3ccccc23)CC12CCNCC2 (stereo not given)	0
COc1ccccc1/C=C/C(=O)Nc1nc2n(n1)C(c1ccc(F)cc1)C=C(c1ccccc1)N2 (stereo not given)	10µM
CC(C)c1ccc(S(=O)(=O)c2nnn3c2nc(N2CCN(C)CC2)c2sccc23)cc1	0
O=C1CCN(C(=O)c2cccc3[nH]ccc23)CCCC(C(=O)NCc2ccccc2)CCN1 (stereo not given)	0
O=C(c1ccccn1)N1CCCC(CN2CCCC2)CC1 (stereo not given)	0
O=C(c1ccc(C(F)(F)F)cc1)N1CCC(c2nn(-c3ccc(F)cc3)c(=O)[nH]2)CC1	0
COc1cccc(CCC2CCCN(C3CCN(Cc4cccnc4)CC3)C2)c1 (stereo not given)	8.9µM
Cc1ccc(CN2CCC(CNc3ncnc4onc(-c5ccc(Cl)cc5)c34)CC2)cc1	3.16µM
SMILES	Pf Dd2 growth
CCC1(N2CCN(C(=O)c3cc(Cl)ccc3OC)CC2)CCN(C(=O)NC)C1 (stereo not given)	0
O=C(NCCCN1CCc2ccccc2C1)C1CCCCC(=O)N1Cc1ccccc1 (stereo not given)	3.98µM
COc1cccc(N2C(=O)NC(=NC3CCCC3)C23CCN([S+](=O)([O-])c2ccccc2)C3)c1 (stereo not given)	0
CCCn1c(C)cnc1CC1CCCN(S(=O)(=O)c2cn(C)cn2)C1 (stereo not given)	0
COCCn1ccc2c(C3=CCOCC3)nc(-c3cccc(CO)c3)cc21	0
O=C(NC[C@H]1OC[C@@H](NCc2ccccn2)[C@@H]1O)N1CCOCC1	0
COC[C@H]1C[C@@H](NC(=O)c2cnccn2)[C@H](O)[C@@H]1O	0
Cc1ccc(Nc2c(-c3ccsc3)nc3c(C)cccn23)cc1	0
O=C(C1CCCC1)N1CC2(CCCCN2Cc2cccnc2)Cc2ccccc21 (stereo not given)	7.94µM
Cc1cccc(OCC(=O)N(Cc2ccc(C(C)(C)C)cc2)Cc2ccco2)c1	11µM
COc1ccc(-c2nc(CN3C(=O)CN=C(c4ccccc4Cl)c4cc(Cl)ccc43)c(C)o2)cc1OC	13µM
Cc1ccc(-n2nc3c(N4CCC(C(=O)NC5CCCCC5)CC4)nnc(C)c3c2C)cc1	0
CN(C)CCNC(=O)c1ccc2nc(CCc3ccccc3)oc2c1	0
CCC(CC)CN1CC2(CCN(C(=O)c3cnc(NC)nc3)CC2)OC1=O	0
Cc1cc(C)n(CCC(=O)N2CCCC(c3nnnn3C)C2)n1 (stereo not given)	0
COC1CCN(S(=O)(=O)N2C[C@H](c3ccc(C)o3)[C@@H](N)C2)CC1	11µM
CCC(C)NC(=O)C(NC(=O)c1ccc(C)cc1)C1CCN(C(=O)c2cccc(F)c2)CC1 (stereo not given)	10µM
Cc1nn2c(c1-c1ccccc1C(C)C)N(Cc1ccc(C(=O)O)s1)CCC2	0
CCN1c2cc(C(=O)N3CCN(c4ccc(C)cc4)CC3)ccc2C(=O)N2CCCCC21 (stereo not given)	0
O=C(c1ccc2c(c1)OCO2)N1CCCC2(C1)NC(=O)N(Cc1ccc(Cl)cc1)C2=O (stereo not given)	0
COc1ccc(-c2noc(CN(C)CCOc3ccc(C)cc3)n2)c(OC)c1OC	0
CCCNC(=O)N1CCCN(S(=O)(=O)c2ccccc2)CCC(=O)NCC1	0

Screening results from PubChem.
